INS promoter inh: inhibitors of insulin promoter-driven GFP, primary screen, imaging, TRM-6 cells (human fetal islet line), eGFP reporter, cell count; reporter expression induced with tamoxifen; inhibition, % at 2 µM; 0.9% of 130,000 active; AID 1273, 2008;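 active = inhibition above the mean plus 3 SD, with well images judged a real hit on visual review, cut at about 60% in these data, passing the limit was not always enough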
Lmaj promast: Leishmania major promastigote growth inhibition, primary screen; AID 1063, 2008; Leishmania major promastigotes, resazurin fluorescence viability; inhibition, % at 10 µM; 9% of 200,000 active; in the data active = inhibition above about 50%;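 also: promastigotes grown with compound for 44 hours at 28 °C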
HCT116 PTEN-null: growth suppression of PTEN-null HCT116, primary screen, cell-based, CellTiter-Glo; HCT116 PTEN-null viability, 60 h; stronger effect = lower value; viability, % at 10 µM; 1.2% of 140,000 active;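 active = viability at or below a set limit, 4 SD under the median of all tested compounds, cut at about 3.7% in these data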;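 also: PTEN knockout HCT116 line with beta catenin targeted HCT116 as companion control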
HCT116 bCat-KO: primary screen for growth suppressors in beta-catenin knockout HCT116 cells (colon tumor, human) | HCT116 beta-catenin knockout viability, CellTiter-Glo, 60 h; stronger effect = lower value | viability, % at 10 µM | 1.5% of 140,000 active | AID 818, 2007;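 active = viability at or under a set limit, the compound median less 4 SD, cut at about 6% in these data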
Autophagy HCS: autophagy modulators in MEF cells, primary screen, imaging, high-content, MEF GFP-LC3 | MEF GFP-LC3 puncta imaging; test concentration mostly 10 µM | calls only at 10 µM (by protocol) | 0.98% of 190,000 active | AID 463193, 2010;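 active = percentage of spot-positive cells more than 3 SD above its plate mean, without a fluorescence outlier flag or 80% toxicity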
Ins promoter up: insulin promoter activators in MIN6 cells, imaging, high-content screening, mouse beta cells. MIN6 insulin promoter-GFP reporter; stronger effect = higher value. 0.3% of 190,000 active. z-score at 5 µM. AID 1625, 2009;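 active = z-score above 3 at 5 µM with at least 500 cells counted in the well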
Large screens that a line does not name were inactive. Sampled rows, rich in hits. Any-hit rate of the full collection: about 9.6%.

O=C(Nc1cc(Cl)ccc1Cl)c1ccc(-c2ccccc2)cc1	Lmaj promast 51
COc1cccc(NC(=O)CN(c2ccc([N+](=O)[O-])cc2)S(=O)(=O)c2ccccc2)c1	Lmaj promast 97.6
S=C(Nc1ccccn1)c1ccccn1	Lmaj promast 98.4, HCT116 PTEN-null 1.8, HCT116 bCat-KO 1.9 (no result: INS promoter inh)
N#C/C(=C\c1ccc(-c2ccc(Br)cc2)o1)C(=O)NCCc1c[nH]c2ccccc12	none
CCOc1ncccc1C(=O)Nc1ccc(-c2ccc3nnc(C)n3n2)cc1	none (no result: HCT116 PTEN-null, HCT116 bCat-KO)
CCC(C)NCCOCCOc1ccc(Cl)c2ccccc12 (centres undefined)	Lmaj promast 100 (no result: INS promoter inh, HCT116 PTEN-null, HCT116 bCat-KO)
Cc1ccc(-c2nnc(N)s2)cc1	none
COc1cc(/C=N/NC(=O)c2cc(-c3cccn3C)n[nH]2)cc(OC)c1OC	none (no result: INS promoter inh)
O=C(/C=C/c1ccc(F)cc1)NC(=S)N1CCCCC1c1cccnc1 (centres undefined)	none (no result: INS promoter inh, Lmaj promast, HCT116 PTEN-null, HCT116 bCat-KO, Autophagy HCS)
COCC(C)NC(=O)CSc1nnc(-c2cccc(S(=O)(=O)N3CCCCC3)c2)o1 (centres undefined)	none (no result: HCT116 PTEN-null, HCT116 bCat-KO)
Cc1ccc(NC(=O)/C(C#N)=C/c2ccc(C)s2)c(C)c1	Autophagy HCS active
Cn1nccc1C(=O)N1CCc2c([nH]c3ccccc23)C1c1ccc(F)cc1 (centres undefined)	none (no result: HCT116 PTEN-null, HCT116 bCat-KO)
Cc1ccc(-n2c(=O)c3sccc3n(CC(=O)NCc3ccco3)c2=O)cc1F	none (no result: Ins promoter up)
Cc1ccc2nc(-c3ccc4c(c3)OCCO4)cn2c1	none (no result: INS promoter inh, Lmaj promast, HCT116 PTEN-null, HCT116 bCat-KO, Autophagy HCS)
FC(F)(F)c1nc(Oc2ccccc2)c2ccccc2n1	none
COc1cc(/C=N/Nc2nc(N3CCCCC3)nc(N3CCCCC3)n2)ccc1OC(=O)c1ccco1	Lmaj promast 60 (no result: HCT116 PTEN-null, HCT116 bCat-KO)
Cc1ccc(OCc2nn3c(-c4ccco4)nnc3s2)cc1	none
Cn1c(=O)c2c(nc(NCCCN3CCOCC3)n2Cc2ccc(Cl)c(Cl)c2)n(C)c1=O	Lmaj promast 99 (no result: HCT116 PTEN-null, HCT116 bCat-KO, Ins promoter up)
O=C(C1=C(O)/C(=C/c2ccc(O)cc2)CCC1)C(F)(F)F	Lmaj promast 56 (no result: Ins promoter up)
COc1cc(C2C(C#N)=C(N)Oc3cc(N)ccc32)cc(OC)c1OC (centres undefined)	Autophagy HCS active
CCOC(=O)C1CCCN(C(=O)c2cnn3c(C(F)(F)F)cc(-c4ccccc4)nc23)C1 (centres undefined)	Lmaj promast 52
CCCc1n(CC)c2ccccc2[n+]1CC(O)COC1CCCCC1 (centres undefined)	Lmaj promast 97.0 (no result: HCT116 PTEN-null, HCT116 bCat-KO, Ins promoter up)
O=C(COC(=O)c1ccccc1)Nc1cc(Cl)ccc1Oc1ccccc1	none (no result: INS promoter inh)
CCCc1nc(SCC(=O)N2CCc3ccccc32)c2c(=O)n(C)c(=O)n(C)c2n1	none (no result: INS promoter inh, Lmaj promast, HCT116 PTEN-null, HCT116 bCat-KO, Autophagy HCS)
O=C(NC(=S)Nc1ccc2c(c1)OCO2)c1ccccc1	none
CN1CCN(S(=O)(=O)c2ccc(Sc3nc4ccccc4[nH]3)c3nsnc23)CC1	Lmaj promast 100
CC(C)c1ccc(S(=O)(=O)c2cc3cc(Br)ccc3oc2=O)cc1	none
OCCCN1CCN(CCCOc2ccccc2-c2ccccc2)CC1	Lmaj promast 93
CCC(c1nnc(SCC(=O)N2CC3(C)CC2CC(C)(C)C3)o1)N(C)C (centres undefined)	none (no result: INS promoter inh)
COc1ccc(-c2c(C#N)c(SCC(=O)c3cc4ccccc4oc3=O)nc(C)c2C(=O)Nc2ccccc2)cc1	HCT116 bCat-KO 3.2 (no result: INS promoter inh)
CCN1CCN(CCNC(=O)c2ccc(/C=C3/Sc4ccccc4N(Cc4cccc(Cl)c4)C3=O)cc2)CC1	Lmaj promast 100.5, Autophagy HCS active (no result: INS promoter inh, HCT116 PTEN-null, HCT116 bCat-KO)
CC(=O)NC1=NN(C(C)=O)C(C)(c2ccc(C)o2)S1 (centres undefined)	none (no result: INS promoter inh, HCT116 PTEN-null, HCT116 bCat-KO)
O=C(CSc1ccc(-c2ccccn2)nn1)c1ccccc1	none (no result: INS promoter inh, HCT116 PTEN-null, HCT116 bCat-KO)
Cc1ccc(SCc2cc(=O)[nH]c(Nc3nc(C)c4cccc(C)c4n3)n2)cc1	none (no result: Ins promoter up)
O=[N+]([O-])c1nn(-c2ccc3c(c2)OCCO3)n(O)c1=Nc1ccc(Cl)cc1	Lmaj promast 77 (no result: INS promoter inh)
O=C(/C=C/c1ccco1)Oc1cc(Br)cc(/C=N/NC(=O)c2ccccc2O)c1	Lmaj promast 99
C=CCn1c(SCc2csc(-c3ccc(C)cc3)n2)nnc1-c1ccccc1OC	Lmaj promast 100 (no result: INS promoter inh)
CC1CCc2c(sc(NC(=O)Cn3cnc([N+](=O)[O-])n3)c2C(N)=O)C1 (centres undefined)	none (no result: HCT116 PTEN-null, HCT116 bCat-KO)
Cn1cc([N+](=O)[O-])c(C(=O)N/N=C/c2ccc3c(c2)OCO3)n1	INS promoter inh 78 (no result: HCT116 PTEN-null, HCT116 bCat-KO)
C=CCn1c(NC(C)c2cc(Cl)ccc2O)nc2ccccc21 (centres undefined)	Lmaj promast 96 (no result: INS promoter inh)
Cc1occc1C(=O)N/N=C/C1=C(N2CCOCC2)C(=C\c2ccc(Cl)cc2Cl)/CC1	Lmaj promast 93, Autophagy HCS active
c1ccc(CC2CCN(C3=Nc4cccc5cccc3c45)CC2)cc1	Lmaj promast 100, Autophagy HCS active (no result: Ins promoter up)
O=C(COc1ccc(C(=O)c2ccccc2)cc1)NC1CCCCCC1	Lmaj promast 62
CC1CCCN(CCC(=O)c2ccc(Br)cc2)C1 (centres undefined)	Lmaj promast 96

Screens from PubChem BioAssay.
